“And” between values parts separate entries of the source, which are not always exact repeats. Equal values may be shown once. Compounds without any hit were thinned out: in the full panel of roughly 83,000, 20% have a hit.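 96-well plates, one dose, 48 hours. Percent growth reported; active if below 10.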 The source made the active and inactive calls.
Columns and labels:
Assay in all cases: NCI-60 one-dose screen, 48 h (100 = growth as untreated, 0 = no growth, -100 = all killed)
Details in all cases: 10 µM unless noted
HCT-15 colon = system: HCT-15 colon
HT29 colon = system: HT29 colon
SNB-19 CNS = system: SNB-19 CNS
U251 CNS = system: U251 CNS
PC-3 prostate = system: PC-3 prostate
SK-MEL-5 melanoma = system: SK-MEL-5 melanoma
UACC-62 melanoma = system: UACC-62 melanoma
LOX IMVI melanoma = system: LOX IMVI melanoma
SK-MEL-28 melanoma = system: SK-MEL-28 melanoma
SK-MEL-2 melanoma = system: SK-MEL-2 melanoma
SN12C renal = system: SN12C renal
UO-31 renal = system: UO-31 renal
TK-10 renal = system: TK-10 renal
ACHN renal = system: ACHN renal
A498 renal = system: A498 renal
HL-60(TB) leukemia = system: HL-60(TB) leukemia
CCRF-CEM leukemia = system: CCRF-CEM leukemia
SNB-75 CNS = system: SNB-75 CNS
CAKI-1 renal = system: CAKI-1 renal
EKVX NSCLC = system: EKVX NSCLC

Measured: growth

O=[N+]([O-])c1c(Cl)cc(Cl)c([N+](=O)[O-])c1Cl
inactive: HCT-15 colon 85.9% | HT29 colon 100% | SNB-19 CNS 113% | U251 CNS 96.1% | PC-3 prostate 83.2% | SK-MEL-5 melanoma 101% | UACC-62 melanoma 108% | LOX IMVI melanoma 33.6% | SK-MEL-28 melanoma 100% | SK-MEL-2 melanoma 112% | SN12C renal 108% | UO-31 renal 151% | TK-10 renal 112% | ACHN renal 103% | A498 renal 111% | HL-60(TB) leukemia 85.2% | CCRF-CEM leukemia 53.5%

Cc1cc[n+](CCc2ccccc2)cc1
inactive: HCT-15 colon 109% and 106% | HT29 colon 98.4% and 92.6% | SNB-75 CNS 96.3% and 84.1% | SNB-19 CNS 102% and 106% | PC-3 prostate 101% | UACC-62 melanoma 102% and 116% | SK-MEL-28 melanoma 103% and 101% | SN12C renal 102% and 105% | UO-31 renal 57.8% and 85.1% | TK-10 renal 91.8% and 106% | ACHN renal 103% | CAKI-1 renal 97% and 98.7% | A498 renal 83.9% and 93.6% | HL-60(TB) leukemia 97.8% and 95.8% | CCRF-CEM leukemia 101%

CC(=O)c1cccc(S(=O)(=O)F)c1
inactive: HCT-15 colon 96.3% | HT29 colon 104% | SNB-75 CNS 117% | U251 CNS 100% | PC-3 prostate 79% | SK-MEL-5 melanoma 110% | UACC-62 melanoma 103% | LOX IMVI melanoma 90.1% | SK-MEL-28 melanoma 120% | SK-MEL-2 melanoma 91.9% | EKVX NSCLC 98.8% | SN12C renal 104% | UO-31 renal 83% | TK-10 renal 115% | ACHN renal 99% | CAKI-1 renal 95.9% | A498 renal 95.8% | HL-60(TB) leukemia 103% | CCRF-CEM leukemia 97.9%

Cc1ccccc1-n1c(/C=C\c2ccccn2)nc2ccccc2c1=O
inactive: HT29 colon 79.7% | SNB-75 CNS 44.9% | SNB-19 CNS 87.9% | PC-3 prostate 56.5% | SK-MEL-5 melanoma 73.7% | UACC-62 melanoma 64.5% | SK-MEL-28 melanoma 83.2% | SK-MEL-2 melanoma 79.4% | EKVX NSCLC 82.8% | SN12C renal 77.7% | UO-31 renal 54.7% | TK-10 renal 49% | CAKI-1 renal 31.2% | A498 renal 62.1% | HL-60(TB) leukemia 19.9% | CCRF-CEM leukemia 29.9%

CCOC(=O)C1C(C=C(C)C)C1(C)C (stereo not given)
inactive: HT29 colon 116% | SNB-19 CNS 103% | U251 CNS 99.3% | PC-3 prostate 93% | SK-MEL-5 melanoma 109% | UACC-62 melanoma 99.8% | LOX IMVI melanoma 104% | SK-MEL-2 melanoma 121% | EKVX NSCLC 110% | SN12C renal 104% | UO-31 renal 120% | TK-10 renal 107% | ACHN renal 100% | CAKI-1 renal 95.8% | A498 renal 105% | HL-60(TB) leukemia 117% | CCRF-CEM leukemia 82.6%

Cc1ccc(C(=O)O[C@H](C(=O)O)[C@H](OC(=O)c2ccc(C)cc2)C(=O)O)cc1
inactive: HCT-15 colon 101% | HT29 colon 98% | SNB-75 CNS 103% | U251 CNS 97.8% | PC-3 prostate 101% | SK-MEL-5 melanoma 105% | UACC-62 melanoma 104% | LOX IMVI melanoma 97% | SK-MEL-28 melanoma 109% | SN12C renal 102% | TK-10 renal 105% | CAKI-1 renal 102% | A498 renal 120% | HL-60(TB) leukemia 95.4% | CCRF-CEM leukemia 105%

Nc1cccnc1
inactive: HCT-15 colon 111% | HT29 colon 103% | SNB-19 CNS 109% | U251 CNS 103% | PC-3 prostate 97.9% | SK-MEL-5 melanoma 112% | UACC-62 melanoma 109% | LOX IMVI melanoma 104% | SK-MEL-28 melanoma 117% | EKVX NSCLC 115% | SN12C renal 102% | UO-31 renal 107% | TK-10 renal 102% | ACHN renal 113% | CAKI-1 renal 104% | A498 renal 112% | HL-60(TB) leukemia 106% | CCRF-CEM leukemia 98.7%

CCOC(=O)C1C(c2ccco2)C2(C#N)C(=N)OC1(C)C2(C#N)C#N (stereo not given)
inactive: UACC-62 melanoma 62% [100 µM] and 20.8% [100 µM] | TK-10 renal 83.8% [100 µM] and 19.2% [100 µM]

CC1=C(C)C(=O)O[C@@H]([C@](C)(O)[C@]2(O)CC[C@@]3(O)[C@@H]4C[C@H]5O[C@]56CC=CC(=O)[C@]6(C)[C@H]4CC[C@]23C)C1
inactive: SNB-19 CNS 30.8% | PC-3 prostate 11.2%
active: HCT-15 colon -1.03% | HT29 colon 1.74% | SNB-75 CNS -11.3% | SK-MEL-5 melanoma -15.6% | UACC-62 melanoma -5.31% | LOX IMVI melanoma -54.7% | SK-MEL-28 melanoma 1.96% | SK-MEL-2 melanoma -24.6% | SN12C renal 3.65% | UO-31 renal -24.3% | TK-10 renal -48% | ACHN renal -72.4% | CAKI-1 renal -49% | A498 renal -59.9% | HL-60(TB) leukemia -36.9% | CCRF-CEM leukemia -8.66%

C=C1C(=O)OC2/C=C(\C)CC/C=C(/C)CC(OC(=O)/C(=C/CO)CO)C12 (stereo not given)
active: UACC-62 melanoma -89.6% [100 µM] and -100% [100 µM] | TK-10 renal -78.7% [100 µM] and -88.5% [100 µM]

O=S(=O)(O)c1ccc(Cl)cc1
inactive: HL-60(TB) leukemia 89.1%
